# Most compounds without a hit are left out; they make up all but 2.9% or so of the library.
# KDM5B inhibitor = KDM5B demethylase inhibition. Q9UGL1. KDM5B demethylase, FDH-coupled NADH fluorescence (FDH is formaldehyde dehydrogenase). Potency, µM (series often up to 57.7 µM), most hits filed as inhibitors. 220,000 tested, 2.6% active. AID 1347165; further: potency means the concentration at half of the fitted maximal effect; 0% is about no effect; nearly all actives have a fitted effect of over 70% in size
#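 KDM5BΔAP (200 nM final) in 50 mM HEPES pH 7.5, 0.01% Tween-20 was preincubated 10 min at RT with compound over a concentration range. Substrate mix (H3K4me3 12.5 µM, α-KG 25 µM, Fe²⁺, ascorbate, NAD⁺, FDH) was added, and NADH fluorescence change over 30 min gave dose-response curves.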
# SNCA viab count = counter-screen for SNCA expression inhibitors: cell viability | 150,000 tested, 0.12% active | AID 1671193 | Potency, µM (series often up to 57.1 µM), for the others: at the top dose activity change, negative = cytotoxicity, usual class: cytotoxic | HEK-293-SNCA-luc viability, GF-AFC fluorescence, 24 h;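 further: potency means the concentration at half of the fitted maximal effect; 0% = DMSO-treated cells and -100% = medium-only wells without cells; nearly all actives have a fitted effect of over 30% in size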
#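 HEK-293-SNCA-luc cells (1500/well) plated 24 h, then exposed 24 h to a dilution series; GF-AFC added 30 min at 37C, fluorescence 405/540 nm; normalised to medium-only and DMSO wells, Hill fit.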
# IP6K1 inh = inhibitors of human IP6K1; Q92551; activity change, % (series mostly up to about 58 µM); 140,000 tested, 0.81% active; AID 1645851; IP6K1 kinase, ADP-Glo luminescence, 2 h; hits give low values; in the data active means activity change below about -25%; further: on the % scale 0 is the no-effect control and ±100 the full control effect
# Target sequence (Q92551 whole entry, looked up): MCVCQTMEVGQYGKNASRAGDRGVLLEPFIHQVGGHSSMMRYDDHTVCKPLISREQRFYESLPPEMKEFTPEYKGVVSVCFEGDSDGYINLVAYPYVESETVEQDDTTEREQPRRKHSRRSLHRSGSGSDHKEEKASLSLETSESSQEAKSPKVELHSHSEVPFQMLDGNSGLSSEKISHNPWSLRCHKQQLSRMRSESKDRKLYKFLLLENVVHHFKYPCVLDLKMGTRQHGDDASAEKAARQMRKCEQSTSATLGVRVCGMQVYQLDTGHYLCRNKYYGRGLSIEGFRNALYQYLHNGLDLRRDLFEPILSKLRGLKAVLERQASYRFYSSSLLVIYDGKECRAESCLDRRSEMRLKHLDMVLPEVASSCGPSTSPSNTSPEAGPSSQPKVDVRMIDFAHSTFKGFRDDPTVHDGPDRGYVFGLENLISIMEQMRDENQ
#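 ADP-Glo luminescence measures ADP made by human IP6K1 during a 2 h RT reaction with ATP/IP6 (mix at 1.3 mM/130 uM); top library doses 57.5 and 19.1 uM final.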
# SNCA expr inhib = SNCA gene expression inhibition | HEK-293 SNCA-luciferase knock-in, luminescence, 24 h | AID 1671194 | Potency, µM (highest dose often 57.2 µM), inactives show top-dose activity change, negative = inhibition, actives largely listed as inhibitors | 140,000 tested, 0.17% active;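 further: potency means the concentration at half of the fitted maximal effect; plate controls were DMSO cells for no effect and cell-free wells for full effect; nearly all actives have a fitted effect of over 45% in size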
# The depositor's hits bear a star; i = inactive; ? = inconclusive; nt = not tested or not shown; [ ] = remark or other dose. Unless noted, the call rests on the fitted dose curve; in most records, active means well fitted curve in the direction sought with a large enough effect; inconclusive means small, poorly fitted or top-dose-only effect, or another doubt; inactive means no such curve, though single readings can be large; an effect the other way counts as inactive or inconclusive.
SMILES,KDM5B inhibitor,SNCA viab count,IP6K1 inh,SNCA expr inhib
Cc1cc(C(=O)NCC(F)(F)F)c2c(C3CCCN3)noc2n1 (stereo not drawn),50.1µM*,2.2%,-0.1,14.6%
Cc1ccc(-c2nnc([C@H]3CCN(C(C)C)C3)o2)cc1,31.6µM*,0.7%[87.6 µM],8.4,89.1%[87.6 µM]
CCn1c(SCC(=O)Nc2ccc(F)cc2C)nnc1C(C)NC(=O)c1ccco1 (stereo not drawn),i,nt,nt,nt
CC1(C)CC(C)(O)N(CCc2ccccc2)C(=S)N1 (stereo not drawn),i,nt,nt,nt
CN[C@@H]1C[C@H]2O[C@@](C)([C@H]1OC)n1c3ccccc3c3c4c(c5c6ccccc6n2c5c31)C(=O)N[C@H]4O,nt,?,nt,4.29µM*
CC(C)NC(=O)N1CCC(N2CCN(Cc3ccc(F)cc3)C(=O)C2=O)CC1,i,-11.4%,10.2,18.4%
O=C(c1n[nH]c2c1CCCC2)N1CCc2c(nc3cc(-c4ccccc4)[nH]n3c2=O)C1,15.8µM*,-4.5%,48.1,-18.5%
Cc1ccc(-c2cc3c(=O)n(CCNC(=O)c4ccc[nH]c4=O)ccn3n2)cc1C,35.5µM*,-13.8%,-9.8,-10.1%
CN1CCN(c2ccc(-c3cccc(N)c3)nn2)CC1,i,-4.8%,-10.0,22.4µM*
CN(C)C(=O)c1ccc(CNC(=O)c2ccccc2CSc2nc3ccccc3o2)cc1,i,nt,nt,nt
CC(C)Cc1cc(CNc2nccc(-c3cc(C(=O)O)ccn3)n2)no1,31.6µM*,2.4%,16.6,6.8%
O=C1c2cc(N3CCOCC3)nc(-c3cccc(CO)c3)c2CN1c1ccccc1,35.5µM*,-12.1%[87.6 µM],11.6,26.7%[87.6 µM]
CC(C)C[C@@H]1N[C@H](C(=O)NC2CCC2)Cc2cn(CC3CC3)c3cccc1c23,i,-5.2%[87.6 µM],-5.0,?
Cc1ccc(C(=O)N2CCC3(CC2)SCC(=O)N3c2ccc(F)cc2)cc1[N+](=O)[O-],i,-20.9%,-7.8,6.0%
O=C1Nc2ccc(-c3ccccc3F)cc2C(=O)N2CCN(C(=O)c3ccccc3)C[C@H]12,39.8µM*,1.8%[87.6 µM],0.0,?
COc1cccc(-c2ccnc3nc(-c4cccs4)nn23)c1,?,-19.0%,11.6,81.4%
O=C(NCc1ccc2c(c1)OCO2)c1nc(-c2cccnc2)c2cnccn12,28.2µM*,3.4%,0.7,1.7%
COCCNC(=O)c1ccc(-c2ncc3cnc(-c4cccc(F)c4)cn23)cc1,35.5µM*,-6.8%[87.6 µM],-15.1,-17.7%[87.6 µM]
CC(C)c1noc(-c2ccn3c(CNC(=O)Cc4ccccc4Cl)nnc3c2)n1,15.8µM*,-0.4%,-11.2,-11.3%
Cn1cc(-c2cnc(Nc3ccc(N4CCOCC4)cc3)c3c2CCO3)cn1,?,-2.9%[87.6 µM],-4.2,78.1%[87.6 µM]
c1ccc(CN2CCC[C@H]2c2nc(-c3ccnc(N4CCOCC4)c3)no2)nc1,28.2µM*,-9.7%[87.6 µM],-0.8,32.2%[87.6 µM]
CCCc1noc(-c2ccn3c(CNC(=O)c4ccc(C)c(C)c4)nnc3c2)n1,4.47µM*,6.7%,12.6,-16.4%
NC(=O)c1cc[nH]c1C1CCCN(C(=O)COc2ccc(Cl)cc2)C1 (stereo not drawn),i,7.5%[12.5 µM],10.2,35.9%
CC1(COCC2CC2)COc2ccc(C(=O)N3CCOCC3c3cccc(F)c3)cc2N1 (stereo not drawn),35.5µM*,0.8%[87.6 µM],13.6,-26.1%[87.6 µM]
O=C(c1cc(-c2cccnc2)c2nncn2n1)N1CCOCC1,89.1µM*,-0.4%,1.3,6.2%
SMILES,KDM5B inhibitor,SNCA viab count,IP6K1 inh,SNCA expr inhib
CCN(CC)C(=O)CC1COc2ccc(C(=O)NCCOC)cc2N1C (stereo not drawn),28.2µM*,1.8%,13.2,-10.4%
COc1cccc(C(=O)COc2ccc(F)cc2Cl)c1,i,nt,nt,nt
COCC(=O)N1CC[C@@H](CC(=O)O)[C@@H](CC2=NCCc3cc(OC)ccc32)C1,?,2.4%[87.6 µM],8.0,12.5%[87.6 µM]
CC1(COc2cccnc2)COc2ccc(C(=O)NCCOc3ccccc3)cc2N1 (stereo not drawn),31.6µM*,?,7.4,?
CCCOCCCNC(=O)c1c(C)noc1-c1ccc2c(c1)OCO2,28.2µM*,-4.7%,9.9,-11.2%
c1ccc(-c2ccccc2CN[C@@H]2C[C@@H]3CO[C@H](c4ccccc4)C[C@@H]3C2)cc1,nt,nt,3.2,nt
CCc1noc(-c2ccn3c(CNC(=O)c4cccc(F)c4)nnc3c2)n1,i,0.6%,17.0,2.0%
C=CC(=O)Nc1ccc(CN2C(=O)N(c3cc(OC)cc(OC)c3)Cc3cnc(Nc4ccc(N5CCN(C)CC5)cc4)nc32)cc1,nt,18.9µM*,-18.3,nt
C[C@@H]1C(=O)O[C@H]2[C@H]1CC[C@@]1(C)Cc3sc(NC(=O)c4ccc(N(C)C)cc4)nc3[C@@H](C)[C@H]21,28.2µM*,-0.4%,22.0,16.8%
COc1ccccc1-c1nnc([C@H]2CCN(CC3CCCCC3)C2)o1,35.5µM*,-14.1%[87.6 µM],8.0,0.1%[87.6 µM]
CC(C)CNC(=O)c1ccc(N2CC3CC(C2)[C@H]2CCCC(=O)N2C3)nc1 (stereo partly drawn),?,-3.1%,32.2,-1.6%
COC(=O)c1ccccc1NC(=O)O[C@@H]1CO[C@H]2[C@@H]1OC[C@@H]2Nc1nccc(-c2ccc3c(c2)OCO3)n1,28.2µM*,-9.5%,0.8,-20.6%
COCCOC1CN(C2CCN(CC3CCCCC3)CC2)C12CCCCC2 (stereo not drawn),i,-8.4%,12.5,2.4%
O=C(O)c1ccc(CN2C[C@@H](F)[C@@H](OCc3nc4ncccc4[nH]3)C2)cc1,i,3.4%[87.6 µM],-3.9,-8.0%[87.6 µM]
Cc1c(Cl)cccc1NC(=O)COC(=O)c1ccc2ccccc2n1,i,nt,nt,nt
COc1ccc(CNC(=O)C[C@@H]2c3nc(NC(=O)c4c(F)cccc4F)sc3C[C@@H]3[C@](C)(CO)[C@H](O)CC[C@]32C)cc1,28.2µM*,-0.4%,-9.5,-4.6%
CC(C)Nc1cc(-c2c[nH]c(C(=O)N[C@H](CO)c3cccc(Cl)c3)c2)c(Cl)cn1,nt,-22.3%,-19.2,?
Cc1ccccc1CC(=O)N1CCCn2cc(-c3cccc(C#N)c3)nc21,22.4µM*,-10.9%,-10.3,11.8%
O=C1CCCC2=C1C(c1ccccc1F)Nc1nonc1N2 (stereo not drawn),i,nt,nt,nt
Cc1ncc(-c2ccc(C)c(S(=O)(=O)N3CCN(c4ccccc4F)CC3)c2)o1,i,nt,nt,nt
CCCNc1cc(N2CCC(CCC(=O)O)CC2)ncn1,i,2.1%,1.8,1.12µM*
O=C1c2cc(N3CCOCC3)nc(-c3ccccc3)c2CN1Cc1ccccc1,31.6µM*,0.4%[87.6 µM],10.8,?
Cc1nonc1CN1CCN(C(C(=O)O)c2c[nH]c3cc(Cl)ccc23)CC1 (stereo not drawn),i,nt,nt,nt
Cc1nc2cc(-c3cccc(F)c3)nn2c(C)c1CCC(=O)NCCc1ccccc1,?,-1.1%,-7.9,12.9%
CC(O)CNc1nc2c(c(=O)n(C)c(=O)n2C)n1Cc1ccccc1 (stereo not drawn),i,nt,nt,nt
SMILES,KDM5B inhibitor,SNCA viab count,IP6K1 inh,SNCA expr inhib
O=C1Nc2ccccc2CN(CC2CC2)C12CCNC2 (stereo not drawn),i,-13.9%[87.6 µM],10.1,6.9%[87.6 µM]
O=C(O)CCC1CCN(c2cc(NC3CC3)ncn2)CC1,i,-6.4%,1.8,1.12µM*
O=C(NCc1ccc(F)cc1)c1nc(-c2ccc(F)cc2)c2cnccn12,35.5µM*,2.8%,14.1,12.3%
CCN(CC)c1cc(CCC(=O)NCCOC)ccn1,17.8µM*,12.8%,-8.3,29.6%
Cc1nn(C(=O)c2ccccc2)c(C)c1Sc1ccc(Cl)cc1,i,20µM*,-10.9,?
CCc1noc(-c2cn(C3CCN(C(=O)c4cccc(C)c4)CC3)nn2)n1,i,4.0%,19.3,-20.6%

# Source: PubChem BioAssay
